The list is not random: actives were taken first. Their share in the collection is about 2.8%.
CtBP-E1A blk: CtBP/E1A binding inhibition. AlphaScreen GST-E1A/His-CtBP binding, 1536-well; hits give low values. activity change, % (test concentration not listed). hit rate 0.49% among 340,000; in the data active = activity change below about -65%; inconclusive = mostly about -30% to -63%; also: % is scaled to controls: 0 for no effect and ±100 for the full control effect
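Steps: dispense buffer (Tris pH 8.0, NaCl 300 mM, TCEP 1 mM, BSA, Tween 20); add 5X protein mix (GST-E1A, His-CtBP, 125 nM each); pin 23 nL compound; 2 h at 37 °C, dark; add 5X beads (50 ug/mL); 1 h; read.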
ATXN2 expr inh: ATXN2 expression inhibition. HEK-293 ATXN2-luciferase reporter, luminescence, 24 h. Potency, µM (doses to about 57 µM), inactives show at the top dose activity change, negative = inhibition, hits mostly inhibitors. hit rate 0.72% among 360,000. AID 1745845; also: potency is read from the fitted curve at half-maximal effect; % is scaled to controls: 0 for no effect and ±100 for the full control effect; nearly all actives have a fitted effect of over 55% in size
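ATXN2-luciferase reporter cells (luciferase flanked by upstream and downstream ATXN2 gene portions) were treated 24 h at 37 °C with compounds at up to 57 uM. SteadyGlo luminescence gave expression; GF-AFC fluorescence gave viability.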
S2 tox: viability counter-screen for ATXN expression inhibitors. S2 cells (HEK-293 line with an ATXN2-luciferase reporter) viability, CellTiter-Fluor protease fluorescence, 24 h. hit rate 0.49% among 400,000. AID 651635. Potency, µM (series often up to 56.7 µM), actives largely listed as cytotoxic; also: potency is read from the fitted curve at half-maximal effect; nearly all actives have a fitted effect of over 40% in size
HepG2 viability: HepG2 cytotoxicity, counter-screen for TGF-b inhibitors; HepG2 CAGA-GFP viability, ATP luminescence, 18 h; Potency, µM (series often up to 46.1 µM), inactives show at the top dose activity change, negative = cytotoxicity, usual class: cytotoxic; hit rate 0.76% among 410,000; AID 588856; also: potency is read from the fitted curve at half-maximal effect
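CellTiter-Glo luminescence gave cytotoxicity after 18 hours at 37 degrees C. The cells were HepG2 CAGA-GFP in 1% FBS DMEM, stimulated with 500 pg/mL TGF-beta after compound addition. %Activity was normalised to no-cell wells (complete cell-killing) and DMSO (no toxicity), and curves were fitted and classified.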
Six1-Eya2 inh: inhibitors of human Six1/Eya2 interaction | AlphaScreen GST-Six1/His-Eya2 binding, biochemical; hits give low values | activity change, % (concentration not given with the values) | hit rate 0.56% among 360,000 | AID 651725; in the data active = activity change below about -65%; inconclusive = mostly about -30% to -63%; also: % is scaled to controls: 0 for no effect and ±100 for the full control effect
Target sequence (O00167 whole entry, looked up): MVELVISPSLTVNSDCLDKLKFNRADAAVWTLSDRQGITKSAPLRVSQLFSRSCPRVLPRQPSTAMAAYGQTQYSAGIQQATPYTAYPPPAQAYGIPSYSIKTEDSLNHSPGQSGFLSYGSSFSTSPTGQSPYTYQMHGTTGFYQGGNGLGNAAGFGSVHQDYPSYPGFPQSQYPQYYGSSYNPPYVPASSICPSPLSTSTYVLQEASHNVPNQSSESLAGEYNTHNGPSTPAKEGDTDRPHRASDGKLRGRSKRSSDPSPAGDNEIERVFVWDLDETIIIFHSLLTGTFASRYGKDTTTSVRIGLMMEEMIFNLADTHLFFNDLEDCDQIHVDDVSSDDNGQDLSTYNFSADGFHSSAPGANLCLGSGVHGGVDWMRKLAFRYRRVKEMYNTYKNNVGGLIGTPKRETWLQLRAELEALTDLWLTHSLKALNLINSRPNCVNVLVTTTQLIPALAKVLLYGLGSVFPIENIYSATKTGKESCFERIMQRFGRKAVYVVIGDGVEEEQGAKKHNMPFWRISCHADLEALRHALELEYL
Target sequence (Q15475 whole entry, looked up): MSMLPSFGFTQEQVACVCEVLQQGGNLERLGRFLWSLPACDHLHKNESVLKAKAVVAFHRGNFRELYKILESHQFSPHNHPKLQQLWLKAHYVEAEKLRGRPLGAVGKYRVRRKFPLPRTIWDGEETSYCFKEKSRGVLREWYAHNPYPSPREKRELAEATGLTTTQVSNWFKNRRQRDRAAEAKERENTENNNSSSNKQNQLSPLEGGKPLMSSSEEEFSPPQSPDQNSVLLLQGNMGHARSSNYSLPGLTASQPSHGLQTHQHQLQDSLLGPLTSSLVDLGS
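Compounds are tested against tagged Six1 and Eya2 proteins bridged by glutathione donor and nickel acceptor beads; after a one-hour incubation at 37 °C without light, AlphaScreen emission is recorded.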
TGFb inhibitor: inhibitors of TGF-b signaling. HepG2 CAGA-GFP TGF-b/SMAD3 reporter, GFP fluorescence, 18 h; TGF-beta stimulated, 500 pg/mL final. Potency, µM (top dose mostly 46.1 µM), inactives show at the top dose activity, negative = inhibition, most hits filed as inhibitors. hit rate 1.2% among 410,000. AID 588855; also: potency is read from the fitted curve at half-maximal effect; % is scaled to controls: 0 for no effect and ±100 for the full control effect; nearly all actives have a fitted effect of over 65% in size
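Read-out: total well GFP (ex488/em500-530) summed from mean per-cell fluorescence. Cells: HEPG2 CAGA-GFP, 1% FBS DMEM, 18 h at 37 degrees C with 500 pg/mL final TGF-beta. Unstimulated wells served as the full-inhibition control; stimulated DMSO wells = 0%.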
* marks the source's active call; other numbers are inactive results; i = inactive; ? = inconclusive; · = no result given; [ ] = remark or other dose. Unless noted, calls follow the shape of the dose curve; as a rule, active = well fitted curve in the direction sought with a large enough effect; inconclusive = small, poorly fitted or top-dose-only effect, or another doubt; inactive = no such curve, though single readings can be large; an effect the other way counts as inactive or inconclusive.

SMILES | CtBP-E1A blk | ATXN2 expr inh | S2 tox | HepG2 viability | Six1-Eya2 inh | TGFb inhibitor
Cc1ccc(CNC(=O)CCSCc2cnn(-c3ccccc3)c2-n2cccc2)cc1 | · | · | · | -31.4% | · | ?
CCn1c(=O)c2cc(C(=O)NCCc3cc(OC)ccc3OC)sc2c2ccccc21 | · | 4.9% | i | 19.9% | · | -0.9%
Brc1ccc(-c2nc3ccccc3s2)s1 | 40.5 | 83.8% | i | -5.3% | 61.0 | 10.7%
COC(=O)[C@@H]1CCCN1C(=O)c1c(OC)cc(=O)n2c1CCN(Cc1c(C)[nH]c3ccccc13)CC2 | · | · | i | · | · | ·
CC(C)(C)n1ncc2c(=O)n(Cc3ccccc3-c3ccccc3)cnc21 | · | · | · | -16.1% | · | -28.8%
Cn1cc(S(=O)(=O)c2ccccc2)c(=O)c2cc(F)c(N3CCN(c4ccccc4)CC3)cc21 | · | · | · | 1.6% | · | 13.5%
CCCCNC(=O)/C(=C\c1ccc([N+](=O)[O-])o1)NC(=O)c1ccccc1 | · | ? | i | -24.6% | -1.0 | ?
CCN(CCCNC(=O)c1cc2cc3ccc(C)cc3nc2s1)c1ccccc1 | · | 17.3% | i | -28.1% | · | 6.31µM*
Cc1ccc(NC(=O)C(OC(=O)c2ccccc2Cl)c2ccccc2)cc1Cl (configuration not stated) | 13.4 | 0.3% | ? | -4.6% | 9.0 | 0.0%
COc1ccc([N+](=O)[O-])cc1Nc1c2ccccc2nc2ccccc12 | ? | ? | ? | -46.4% | -22.1 | ?
OC(c1ccccc1)(c1nc(-c2ccc(Cl)cc2)cs1)C(F)(F)F (configuration not stated) | 15.4 | -1.8% | ? | 15.8µM* | 2.9 | ?
CCCCCCCC(=O)Nc1ccc(C(=O)N/N=C/c2cccc([N+](=O)[O-])c2)cc1 | 0.5 | ? | 7.94µM* | 8.3% | 5.4 | -9.4%
COc1ccccc1/C=C\C(=O)NCC(=O)N/N=C/c1cccc(OC)c1O | -89.0* | ? | i | -18.0% | ? | ?
NC(=S)N=Nc1c(O)[nH]c2ccccc12 | ? | -14.0% | i | 24.6% | ? | -1.8%
NC1=C(Cl)C(=O)c2ccccc2C1=O | -0.9 | ? | ? | 5.62µM* | ? | ?
COc1ccccc1CNC(=O)c1cn(C)c2ccc(S(=O)(=O)N3CCC(C)CC3)cc2c1=O | · | 12.0% | i | -11.7% | · | 6.1%
Cc1c(C(=O)NCC2(N3CCOCC3)CCCC2)cnn1-c1nccc(-c2ccccc2F)n1 | · | · | i | · | · | ·
COCc1c(C(=O)N2CCN(c3ccccc3O)CC2)cnn1-c1nccc(-c2cccs2)n1 | · | · | i | · | · | ·
CCOc1cc(C2C(C#N)=C(N)OC(C)=C2C(C)=O)c(Br)c(Br)c1OC(C)C (configuration not stated) | -7.2 | 0.8% | i | -58.1% | -7.0 | 15.8µM*
Nc1cccc2c1C(=O)N(C(=O)/C=C/c1cccc(F)c1)C2=O | -23.7 | ? | i | 13.4% | -15.9 | 14.1µM*
O=C(Nc1cccc(C(F)(F)F)c1)c1ccc(F)c(S(=O)(=O)N2CCc3ccccc3C2)c1 | · | · | · | -33.5% | · | 11.2µM*
COc1ccc(S(=O)(=O)Nc2ccc3c(c2)C(=O)N([C@H](C)CO)C[C@H](C)[C@H](CN(C)Cc2ccc(C(=O)O)cc2)O3)cc1 | 6.4 | -0.7% | i | 0.3% | 0.4 | 0.9%
O=C(N/N=C/c1ccccn1)c1sc2ccccc2c1Cl | · | · | ? | -28.0% | ? | ?
CCN(CC)C(=O)c1ccccc1NC(=O)c1cccc(S(=O)(=O)N(CC)CC)c1 | 0.0 | -3.6% | i | -11.5% | 6.9 | 9.0%
CCOc1ccc(CNC(=O)c2nn(-c3ccc(OC)cc3)c(=O)c3c2c2ccccc2n3C)cc1 | · | -0.1% | i | 5.0% | · | 10.2%
SMILES | CtBP-E1A blk | ATXN2 expr inh | S2 tox | HepG2 viability | Six1-Eya2 inh | TGFb inhibitor
O=C1/C(=C/C=C/c2ccco2)SC(=S)N1NS(=O)(=O)c1ccccc1 | -15.5 | -22.4% | ? | -24.3% | ? | ?
Cc1ccc(NS(=O)(=O)c2cc(-c3cnc(C4CC4)o3)ccc2C)cc1Cl | · | -7.9% | i | 11.2µM* | · | 7.08µM*
O=C(CSc1nccc(=O)[nH]1)Nc1cc(C(F)(F)F)ccc1N1CCOCC1 | -5.4 | 7.1% | i | -1.4% | 17.0 | -13.6%
O=Cc1ccc2cccnc2n1 | -15.9 | 4.8% | i | 1.2% | 10.0 | -1.8%
COC(=O)c1c(-c2cccs2)csc1NC(=O)c1ccc(C(C)(C)C)cc1 | · | · | · | -1.8% | · | 4.1%
NC(N)=N/N=C/c1ccc(Cl)c(Cl)c1 | -13.7 | ? | i | 12.6µM* | 7.3 | ?
Cc1ccc(C)c(N2CCN(C(=O)c3ccccc3Br)CC2)c1 | -3.3 | 2.9% | i | -38.9% | -0.9 | -15.2%
CN(C(=O)CSc1nnc(-c2cccs2)o1)C1CCS(=O)(=O)C1 (configuration not stated) | -2.2 | 15.3% | i | -7.3% | 2.2 | -8.4%
CCS(=O)(=O)c1c([N+](=O)[O-])ncn1C | · | · | ? | -44.0% | 1.9 | 17.8µM*
CCCCN(C)C(=O)CSc1c2c(nc3ccc(Cl)cc13)CCCC2 | · | · | · | -31.3% | · | ?
CCOc1ccccc1NC(=O)C1CCCN1S(=O)(=O)c1ccc2nc(-c3ccccc3)[nH]c2c1 (configuration not stated) | · | · | · | -27.5% | · | 11.2µM*
CCCCCc1cc(=O)oc2c(C(CCN3CCCCC3)c3ccc4c(c3)OCO4)c(OC)cc(OC)c12 (configuration not stated) | ? | 31.6µM* | 17.8µM* | -93.1% | -22.7 | 17.8µM*
O=C(Nc1ccc(F)c(Cl)c1)C1CCN(S(=O)(=O)c2ccc3c(c2)CCCN3C(=O)C2CCC2)CC1 | · | -29.5% | i | -19.0% | · | 0.0%
CC1CCc2c(sc3ncnc(SCC(=O)Nc4ccc(C(=O)O)cc4)c23)C1 (configuration not stated) | -6.4 | 18.8% | i | -11.0% | -0.3 | -6.7%
Cc1ccc(S(=O)(=O)N2CCN(C(=O)CSC(=S)N3CCCC3)CC2)c(C)c1 | 1.1 | ? | ? | 10µM* | -1.4 | 11.2µM*
CC(=O)Nc1ccc(S(=O)(=O)N2C3CCCC2CC(NC(=O)C2CCCCC2)C3)cc1 (configuration not stated) | -3.1 | -0.2% | i | -91.7% | -67.4* | 3.9%
COc1ccc2c(c1)c(=O)c(C(=O)c1ccc(C)cc1)cn2Cc1ccccc1F | · | ? | 25.1µM* | -34.5% | · | ?
COc1ccc(OC)c(NC(=O)c2cccc(N3C(=O)C4C5C=CC(C6CC56)C4C3=O)c2)c1 (configuration not stated) | · | · | 14.1µM* | -16.0% | -5.6 | ?
CNC(=O)c1ccc(CN(C)C(=O)/C=C/c2ccc(S(=O)(=O)N3CCCCCC3)cc2)cc1 | -3.8 | · | i | 7.08µM* | 5.6 | -25.1%
Cc1ccc(-n2c(=O)c3ccc(C(=O)NCc4ccccc4Cl)cc3n(Cc3ccccc3F)c2=O)cc1 | · | 14.8% | i | -22.5% | · | ?

Screening data as filed in PubChem.
